Among the data in PubChem BioAssay AID504387 (National Center for Advancing Translational Sciences (NCATS), 2011) are IC50 and outcome values, retold here.

Active and inactive are the calls of the source. No rule for the calls is given here.

The term IC50 denotes the midpoint of a concentration-inhibition curve.

Sequence of Thyrotropin receptor (Homo sapiens) (P16473 whole entry, looked up): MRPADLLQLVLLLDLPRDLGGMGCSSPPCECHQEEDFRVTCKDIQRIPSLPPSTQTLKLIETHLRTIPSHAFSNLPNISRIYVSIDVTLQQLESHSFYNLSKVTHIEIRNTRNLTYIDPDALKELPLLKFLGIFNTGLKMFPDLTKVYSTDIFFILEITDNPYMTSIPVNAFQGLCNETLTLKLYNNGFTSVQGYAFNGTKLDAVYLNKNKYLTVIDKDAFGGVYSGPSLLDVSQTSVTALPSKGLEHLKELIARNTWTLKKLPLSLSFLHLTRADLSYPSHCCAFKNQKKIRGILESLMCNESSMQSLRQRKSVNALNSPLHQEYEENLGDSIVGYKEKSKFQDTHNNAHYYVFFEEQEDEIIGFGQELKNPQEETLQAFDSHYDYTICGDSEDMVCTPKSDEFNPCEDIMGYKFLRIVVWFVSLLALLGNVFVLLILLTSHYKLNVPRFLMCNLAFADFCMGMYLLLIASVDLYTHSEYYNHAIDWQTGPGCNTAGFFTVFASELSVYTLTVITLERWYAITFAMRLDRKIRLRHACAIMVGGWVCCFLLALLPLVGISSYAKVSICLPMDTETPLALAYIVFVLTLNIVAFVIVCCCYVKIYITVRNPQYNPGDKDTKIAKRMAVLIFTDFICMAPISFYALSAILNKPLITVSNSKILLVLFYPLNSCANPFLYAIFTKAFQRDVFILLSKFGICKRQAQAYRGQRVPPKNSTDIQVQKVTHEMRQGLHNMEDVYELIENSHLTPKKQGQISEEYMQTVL

This experiment concerns the target Thyrotropin receptor (Homo sapiens) (UniProt P16473). Put plainly: Concentration-response assay for antagonists of the thyroid stimulating hormone receptor: ELISA activity detection. The note with it: HEK293-TSHR, TSH-induced cAMP, ELISA chemiluminescence. The source says: TSH is an alpha/beta heterodimeric glycoprotein hormone secreted from the anterior pituitary gland which belongs to the glycoprotein hormone family. The actions of TSH are mediated by a seven-transmembrane receptor, which upon TSH binding couples preferentially to the G-alpha (s) protein (Gs), resulting in activation of adenylate cyclase and increase in cyclic adenosine 3', 5' monophosphate (cAMP). The TSH receptor (THSR) is mainly expressed in thyroid follicular cells and regulates their growth and function. This cell based assay was conducted on a TSHR transfected HEK 293 cell line, measuring cAMP stimulation using antibody-based Homogeneous Time Resolved Fluorescence (HTRF). Our goal is to identify small molecules that will inhibit (antagonize) the thyroid-stimulating hormone receptor (TSHR), a member of the 7 transmembrane-spanning receptor (7TMR) family of cell surface receptors. TSHR-mediated hyperthyroidism is important in thyroid pathology. The development of small molecule antagonists of TSHR may lead to therapeutic approaches for TSHR-mediated hyperthyroidism caused by constitutively activating mutations or stimulating auto-antibodies associated with Graves' disease. Graves' disease is the leading cause of hyperthyroidism and is caused by autoantibodies that stimulate TSHR (TsAbs) causing thyroid growth and unregulated overproduction of thyroid hormones and existing treatments have liabilities (agranulocytosis). In addition, TSHRs are known to be expressed in multiple extrathyroidal tissues including bone, brain, kidney, testis, fat and cells of the immune system but the role of the TSHR in these tissues is not clear. Therefore, TSHR antagonists/inverse agonists could be used as probes of extrathyroidal TSHR function. Finally, TSHR inverse agonists, which are a subclass of antagonists that inhibit agonist-independent (or basal or constitutive) TSHR signaling, could be used to inhibit TSH-independent signaling in patients with recurrent or metastatic thyroid cancer who are receiving thyroid hormone to suppress TSH. A confirmatory assay of TSHR antagonists was conducted on a HEK 293 cell line stably expressing the TSHR, using an orthogonal detection technology to measure cAMP stimulation: an ELISA based cAMP competition assay using cAMP-Screen Direct System (Applied Biosystems, Foster City, CA).
Transiently transfected HEK-EM 293 cells or cells stably expressing TSHRs were seeded into 96-well plates at a density of 7 x10^4 cells per well in DMEM containing 10% FBS. Cells were cultured for 24 h before incubation for 20 min in HBSS/10 mM HEPES (pH 7.4). To determine the effect of the compound on TSH induced TSHR activity, cells were incubated for 20 min with the compound in HBSS/HEPES without IBMX and subsequently for 40 min with bovine TSH (Sigma) and the compound in HBSS/HEPES supplemented with 1 mM IBMX at 37 C. The levels of cAMP in cells incubated in HBSS/HEPES without IBMX were subtracted in all experiments. After aspiration of the incubation medium, cells were lysed using lysis buffer of the cAMP-Screen Direct system (Applied Biosystems, Foster City, CA). The cAMP content of the cell lysate was determined using the method described in the manufacturer's protocol. The chemiluminescence signal was measured in a VICTOR3 V 1420 multilabel counter (PerkinElmer, Norwalk, CT). The potencies (EC50 and IC50) of the ligands were obtained from dose-response curves by data analysis with GraphPad Prism 4 for Windows.
As to `COc1ccc(C2Nc3ccccc3C(=O)N2Cc2ccco2)cc1COc1c(C)cc(NC(C)=O)cc1C` (stereo unspecified), the IC50 was 2300 nM (active).

For the compound `Cc1cccc(C)c1OCc1cccc(C2Nc3ccccc3C(=O)N2Cc2ccco2)c1` (stereo unspecified), the IC50 was 1900 nM (active).

For `COc1ccc(C2Nc3ccccc3C(=O)N2Cc2ccc(C)o2)cc1COc1c(C)cccc1C` (stereo unspecified), the IC50 was 2300 nM (active).

Turning to `COc1ccc(C2Nc3ccccc3C(=O)N2Cc2cccs2)cc1COc1c(C)cccc1C` (stereo unspecified), the IC50 was 1000 nM (active).

`CCc1cccc(CC)c1OCc1cc(C2Nc3ccccc3C(=O)N2Cc2ccco2)ccc1OC` (stereo unspecified): the IC50 is 22300 nM (active).

As for `COc1ccc(C2Nc3ccccc3C(=O)N2Cc2cccnc2)cc1COc1c(C)cccc1C` (stereo unspecified), the IC50 is 3500 nM (active).

Regarding `COc1ccc(C2Nc3ccccc3C(=O)N2Cc2ccco2)cc1CSc1c(C)cccc1C` (stereo unspecified), the IC50 is 9900 nM (active).

With `COc1ccc(C2Nc3ccccc3C(=O)N2Cc2ccccc2)cc1COc1c(C)cccc1C` (stereo unspecified), the outcome was inactive.

With `COc1ccc(C2Nc3ccccc3C(=O)N2Cc2ccccn2)cc1COc1c(C)cccc1C` (stereo unspecified), the result was inactive.

Consider `COc1ccc(C2Nc3ccccc3C(=O)N2Cc2ccco2)cc1COc1ccccc1C` (stereo unspecified), for which the result was inactive.

`COc1ccc(C2Nc3cccc(O)c3C(=O)N2Cc2ccco2)cc1COc1c(C)cc(NC(C)=O)cc1C` (stereo unspecified): the compound was classed as inactive.
